From PubChem BioAssay (Tox21)
Activity calls are given as the source filed them. Calls follow the shape of the dose curve; as a rule, active = well fitted curve in the direction sought with a large enough effect in the repeat runs; inconclusive = weak or mixed curves; inactive = flat fitted curve, though single readings scatter.

Test: qHTS assay to test for compound auto fluorescence at 535 nm (green) in HEK293 cell free culture (AID 720682)
Settings: cell-free medium, green autofluorescence 485/535 nm, active compounds read high; series mostly up to 91.3 µM
Text: U.S. Tox21 Program National Center for Advancing Translational Sciences [NCATS] NIH Chemical Genomics Center [NCGC] U.S. Environmental Protection Agency [EPA] National Institutes of Environmental Health Sciences [NIEHS] National Toxicology Program [NTP] U.S. Food and Drug Administration [FDA] Tox21 Assay Overview: Compound auto fluorescence often interferes with screening of the compound library against various biological targets and signaling pathways. Some of these compounds may have fluorophoric properties. Such properties may interfere with the assay outputs resulting in false positives and/or negatives. To decrease such complications and ensure the compound activities are relevant in terms of biological response, the Tox21 10K compound library was screened for auto fluorescence. From the fluorophores used as reporter signals in our screening assays, the auto fluorescence equivalencies of compounds against three fluorophores have been evaluated: Triamterene, Fluorescein and Rose Bengal sodium for blue, green and red fluorescence, respectively. The fluorescence intensities were measured using Excitation/Emission wavelengths at 405/460nm, 485/535nm and 540/590nm for blue, green and red labels, respectively. This assay includes the green fluorescence data.
Tox21 Assay Protocol Summary: 5 uL of culture medium (DMEM containing 10% FBS) per well was dispensed into black wall/clear bottom 1536-well plates using a Multidrop Combi Dispenser (ThermoFisher Scientific, Waltham, MA). After 23 nL compound or DMSO vehicle was transferred into assay plate by a pintool work station (Kalypsys, San Diego, CA), fluorescence intensities in the assay plates were measured by an Envision (PerkinElmer, Shelton, CT) plate reader using three labels for measuring blue, green and red fluorescence at […] 460, 535 and 590nm respectively.
% is scaled to controls: 0 for no effect and ±100 for the full control effect.

Row | SMILES | outcome | activity change
1 | O=C(O)c1ccccc1S | inactive | –
2 | C#CC(O)C(CC)CCCC (stereo not given) | inactive | –
3 | CCC(=O)c1cccc(Cl)c1 | inactive | –
4 | NS(=O)(=O)c1cc2c(cc1Cl)NC(CSCc1ccccc1)=NS2(=O)=O | – | -0.222% [at 18.6 µM] (inactive)
5 | CCCCCN(CCCCC)C(=O)C(CCC(=O)O)NC(=O)c1ccc(Cl)c(Cl)c1 (stereo not given) | inactive | –
6 | CCC(=O)Nc1cccc(N)c1 | inactive | –
7 | Nc1[nH]c(=O)ncc1F | – | 0.004% [at 18.6 µM] (inactive)
8 | CC(C)(C)CC(C)(C)N | inactive | –
9 | Cc1ccccc1C(=O)O | inactive | –
10 | CCc1cc(S(=O)(=O)O)c2cc(C(C)C)cccc1-2 | inactive | –
11 | Oc1cc(O)c2c(c1)O[C@H](c1ccc(O)c(O)c1)[C@H](O)C2 | inactive | –
12 | COC(=O)c1ccc(C(=O)OC)c(C(=O)OC)c1 | inactive | –
13 | COc1ccc(N=[N+]([O-])c2ccc(OC)cc2)cc1 | inactive | –
14 | NCC[C@H](O)C(=O)N[C@@H]1C[C@H](N)[C@@H](O[C@H]2O[C@H](CN)[C@@H](O)[C@H](O)[C@H]2O)[C@H](O)[C@H]1O[C@H]1O[C@H](CO)[C@@H](O)[C@H](N)[C@H]1O | inactive | –
15 | CN(C)CCOC(c1ccc(Cl)cc1)c1ccccn1 (stereo not given) | inactive | –
16 | N#CC1(O)CCCCC1 | inactive | –
17 | NC(=S)Nc1cccc2ccccc12 | – | 0.0539% [at 3.72 µM] (inactive)
18 | CCN(CC)C(=O)c1ccc(O)c(OC)c1 | inactive | –
19 | CC(=O)c1ccc(C)cc1 | inactive | –
20 | NCCNC(=O)c1ccc(Cl)cn1 | inactive | –

Row | SMILES | outcome | activity change
21 | CC(C)=CCC/C(C)=C/C(=O)O | inactive | –
22 | C(=C(c1ccccc1)c1ccccc1)c1ccccc1 | inactive | –
23 | CCOC(=O)Nc1ccc2c(c1)N(C(=O)CCN1CCOCC1)c1ccccc1S2 | – | -0.0159% [at 18.6 µM] (inactive)
24 | NC(=O)c1ncn([C@@H]2O[C@H](CO)[C@@H](O)[C@H]2O)c1O | inactive | –
25 | CC(C)[N+](C)(C)CC(O)COc1cccc2ccccc12 (stereo not given) | inactive | –
26 | CCO[Si](CCCN=C=O)(OCC)OCC | inactive | –
27 | N[C@@H](CS)C(=O)O | inactive | –
28 | C=C(C)C(=O)NCCC[N+](C)(C)C | inactive | –
29 | CC/C=C\C#N | inactive | –
30 | C=C(C)C(=O)OCCC(C)OC(=O)C(=C)C (stereo not given) | inactive | –
31 | CC(C)=CC(=O)O | inactive | –
32 | OCC(O)[C@@H](O)[C@H](O)[C@H](O)CO[C@H]1O[C@H](CO)[C@@H](O)[C@H](O)[C@H]1O (stereo not given in full) | inactive | –
33 | CCCC(C)C(=O)O (stereo not given) | inactive | –
34 | CCCC=O | inactive | –
35 | NC(=O)c1c(Cl)cccc1Cl | inactive | –
36 | CN1[C@@H]2CC[C@H]1CC(NC(=O)n1c(=O)[nH]c3ccccc31)C2 (stereo not given in full) | inactive | –
37 | C1=C\CC/C=C\CC/C=C\CC/1 | inactive | –
38 | COc1cc(C)cc(O)c1 | inactive | –
39 | CCN1CCCC1CNC(=O)c1cc(S(N)(=O)=O)ccc1OC (stereo not given) | inactive | –
40 | CCOC(=O)[C@H](CCc1ccccc1)N[C@@H](C)C(=O)N1CCC[C@H]1C(=O)O | inactive | –
